Shown is part of a subset that was picked to be rich in hits.
Pf Dd2 inh: blocks in vitro growth of P. falciparum Dd2 | Potency, µM (series often up to 28.9 µM), inactives show top-dose activity, negative = inhibition, usual class: inhibitors | 4.3% of 120,000 active | P. falciparum Dd2 growth, SYBR Green, 72 h; active means well fitted inhibition curve with a large enough effect;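 further: plate controls were DMSO vehicle for no effect and reference drug for full effect; nearly all actives have a fitted effect of over 65% in size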
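Infected erythrocytes (Dd2, 0.3% parasitemia, 2.5% hematocrit final) are added to compound in RPMI-1640/Albumax II medium, grown 72 h at 37C in low oxygen, then lysed with saponin/Triton-X containing SYBR Green and read by fluorescence.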
* = called active by the depositor; i = inactive; [ ] = dose if it differs, or a comment. Potency means the concentration at half of the fitted maximal effect.

SMILES	Pf Dd2 inh
Cc1c(C(=O)Nc2ccccc2Cl)oc2ccc(S(=O)(=O)N3CCCCCC3)cc12	21%
Cc1ccc(C(=O)N2CCC3(C2)C(=NC2CCCCC2)NC(=O)N3c2cccnc2)cc1 (configuration not stated)	16%
CCc1noc(-c2ccn3c(CNC(=O)CCC4CCCC4)nnc3c2)n1	i
Cc1ccc(CNC(=O)C2CCc3nc(N4CCN(C(=O)C(C)C)CC4)sc3C2)o1 (configuration not stated)	7.9µM*
Cc1cc(N2CCN(CC3(O)CNCCOC3)CC2)n2ncnc2n1 (configuration not stated)	-1%
COc1ccccc1CN1CCC2(CC1)COCCN2C(=O)OCc1ccccc1	-7%[44.1 µM]
CCN1CCC(N2CC(Oc3cccc(C(=O)NCC4CC4)c3)C2)CC1	5%
COc1ccc(-c2cc(N3CCN(C(=O)c4cccc(C)c4)CC3)n[nH]2)cc1	i
COc1ccc(CNC(=O)c2c(Nc3ccc(OC)cc3OC)sc(C(=O)c3ccc(Cl)cc3)c2N)cc1	i
COc1ccc2ccc(OCc3nc(C(=O)N4CC(N5CCCCC5)C4)co3)cc2c1	8.9µM*
Cn1cc([C@@H](NC(=O)CN2CCOc3ccccc3C2)C2CC(O)C2)cn1 (some centres not stated)	2%
Cc1ccc(CN2COc3ccc4c(-c5ccccc5)cc(=O)oc4c3C2)cc1	0.71µM*
Cc1c(CNC2CCCCCC2)c(C(=O)O)c(C)n1Cc1ccc(F)cc1	8%[5.79 µM]
O=C(Nc1cccc2ccccc12)O[C@@H]1CO[C@H]2[C@@H]1OC[C@@H]2n1nnnc1Sc1ccccc1	i
Cc1ccc(CN2C(=O)NC3(CCN(C(=O)c4ccncc4)CC3)C2=O)cc1	8%
Cc1ccc(C)c(Cn2c3ccccc3c3cnn(CC(=O)N4CCCCC4)c(=O)c32)c1	32%
COc1ccc(-c2cc3c(ccn3C)c(C(=O)NCCC(N)=O)n2)cc1OC	-9%[44.1 µM]
COCC[C@]1(O)CCN(C(=O)CCCc2ccccc2)C[C@H]1C	-8%
COc1ccccc1NC(=O)CCn1ccn2nc3c(c2c1=O)CCCC3	i
CCC(c1cccnc1)N(C)C(=O)c1cc(COc2ccccc2)[nH]n1 (configuration not stated)	5%
Cc1nc(C)c(C(=O)N2C[C@@H](Oc3cccnc3)C[C@H]2C(=O)NC2CC2)s1	12%
COc1ccc(N2CCOC3CCN(Cc4cccc(Cl)c4)CC3C2=O)cc1 (configuration not stated)	i
COc1ccc(OC)c(S(=O)(=O)N2CCC(OC3CCN(C)CC3)CC2)c1	i
Cc1ccc(CC(=O)NCc2nnc3cc(-c4nc(C(C)C)no4)ccn23)cc1	i
Cc1ccc(C)c(C(=O)Nc2ccc3c(N4CCCC4)ncnc3c2)c1	2.5µM*
SMILES	Pf Dd2 inh
CCN(CC)C(=O)C[C@@H]1CCNC[C@@H]1Cc1cc(-c2ccc(C(C)(C)C)cc2)on1	4.5µM*
COc1ccc(C(=O)N2CCC3(CC2)NC(=O)N(Cc2ccc(F)cc2)C3=O)c(C)c1	-21%
Cc1ccc(Oc2c(C(F)(F)F)oc3c(CN4CCC(C)CC4)c(O)ccc3c2=O)cc1	1µM*
CC1=C[C@@H](CN2CCC(C(N)=O)CC2)[C@H](C(C)C)C[C@H]1Cc1nnc(-c2ccncc2)o1	-11%[44.1 µM]
O=C(c1cccs1)c1cn(CCOc2ccccc2Cl)c2ccccc12	3.2µM*
Cc1noc([C@@H]2CN(Cc3cccc(Cl)c3F)C[C@H]2CO)n1	-8%
CC1=C[C@@H](CNC(=O)C2CCCCC2)[C@H](C(C)C)C[C@H]1Cc1nc2ccc(C)cc2[nH]1	11µM*
Cc1cn2nc(C(=O)N3CCC(NC(=O)c4ccc(C)c(C)c4)CC3)cc2c(=O)[nH]1	-1%
Cc1ccc(C)c(C(=O)N2CC(C(=O)NC3CCCCC3)C3(CCOCC3)C2)c1 (configuration not stated)	2%
CCn1nc(C)c(CN2C[C@@H](CO)[C@H](c3nc(COC)no3)C2)c1C	15%
COCC(=O)N1CCc2nc(-c3ccccc3)nc(-c3ccc(OC)cc3)c2C1	-8%
CC(C)CNC(=O)CN1CCOc2c(O)cc(-c3cccc(Cl)c3)cc2C1	10µM*
c1ccc(-c2noc(-c3cncnc3Nc3ccc4c(c3)OCO4)n2)cc1	5.6µM*
CCCNC(=O)N1C[C@@H]2C(=O)N(C(CC)c3cccs3)C(=O)[C@@H]2C1 (some centres not stated)	0%
CC(C)N[C@@H]1CC[C@@H]1NC(=O)c1cc2c(C(F)(F)F)nn(C)c2s1	-26%
Cc1ccc(NC(C)(C)C(=O)N2CCC3(CC2)CN(C)CCN3C)cc1	i
O=C(CC1CC1)N[C@@H]1CN(Cc2ccccc2)C[C@H]1CO	1%
Cn1c(SCC(=O)Nc2ccc(F)cc2)nc2c([nH]c3ccccc32)c1=O	17%
CC(C)N1C(=O)C2(CCCC2)C1C(=O)NCCCN1CCN(c2ccccc2)CC1 (configuration not stated)	-12%
